The text below walks through data of article PMC7862700, “An all-to-all approach to the identification of sequence-specific readers for epigenetic DNA modifications on cytosine”.

Assay in all cases: DAPPL (digital affinity profiling via proximity ligation, sequencing); 10 mM Tris-HCl pH 7.5, 50 mM NaCl, 1 mM DTT, 4% glycerol, room temperature, 30 min; GST-TFs on glutathione beads, 16-mer random dsDNA library, 0.1% formaldehyde crosslink after washing; high values mean tight binding
The target in one test is T1, FLI1 (Homo sapiens, UniProt Q01543 1-452).
T1 sequence: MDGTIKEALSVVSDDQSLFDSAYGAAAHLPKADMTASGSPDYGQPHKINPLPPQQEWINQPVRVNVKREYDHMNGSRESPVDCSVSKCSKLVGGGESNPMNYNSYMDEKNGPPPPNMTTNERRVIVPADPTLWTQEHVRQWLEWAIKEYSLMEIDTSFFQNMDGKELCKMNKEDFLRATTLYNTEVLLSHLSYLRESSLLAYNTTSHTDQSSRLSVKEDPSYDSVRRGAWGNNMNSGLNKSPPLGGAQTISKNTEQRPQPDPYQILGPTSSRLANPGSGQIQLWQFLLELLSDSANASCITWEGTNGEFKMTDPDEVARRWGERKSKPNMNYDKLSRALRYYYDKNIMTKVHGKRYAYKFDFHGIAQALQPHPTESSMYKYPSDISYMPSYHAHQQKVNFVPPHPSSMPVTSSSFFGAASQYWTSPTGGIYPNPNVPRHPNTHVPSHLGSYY
The settings on record: protein: recombinant; tags: N-terminal GST; dsDNA, one strand shown. The method in brief: (§1)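 Yeast served to express human transcription factors as GST fusions, which were then captured on glutathione beads and labelled with DNA barcodes. Pooled with a tag-only sample, they were incubated with 200 nmole of a 16-mer random double-stranded DNA library for 30 min at room temperature in Tris/NaCl/DTT/glycerol buffer, washed, crosslinked with 0.1% formaldehyde, ligated by proximity, amplified by PCR and sequenced. Dividing each hexamer's read frequency for a factor by its frequency for the tag-only sample gives the binding signal.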

For a further test, the target named is T2, ELK1 (Homo sapiens, UniProt P19419 1-428).
T2 sequence: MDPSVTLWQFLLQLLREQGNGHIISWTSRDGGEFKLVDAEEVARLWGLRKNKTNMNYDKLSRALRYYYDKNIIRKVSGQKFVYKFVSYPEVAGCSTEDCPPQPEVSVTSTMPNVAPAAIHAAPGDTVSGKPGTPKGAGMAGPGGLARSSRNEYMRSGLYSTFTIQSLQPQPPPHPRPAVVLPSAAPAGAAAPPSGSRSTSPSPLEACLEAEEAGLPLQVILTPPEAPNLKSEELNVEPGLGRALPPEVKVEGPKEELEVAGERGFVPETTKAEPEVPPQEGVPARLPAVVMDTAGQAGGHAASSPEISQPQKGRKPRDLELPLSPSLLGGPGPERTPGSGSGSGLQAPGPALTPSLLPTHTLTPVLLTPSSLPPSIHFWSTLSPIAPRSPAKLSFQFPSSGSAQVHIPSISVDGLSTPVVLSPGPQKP
The settings on record: protein: recombinant; tags: N-terminal GST; dsDNA, one strand shown. The procedure, abridged: as §1

The next test addresses T3, GABPA (Homo sapiens, UniProt Q06546 1-454).
T3 sequence: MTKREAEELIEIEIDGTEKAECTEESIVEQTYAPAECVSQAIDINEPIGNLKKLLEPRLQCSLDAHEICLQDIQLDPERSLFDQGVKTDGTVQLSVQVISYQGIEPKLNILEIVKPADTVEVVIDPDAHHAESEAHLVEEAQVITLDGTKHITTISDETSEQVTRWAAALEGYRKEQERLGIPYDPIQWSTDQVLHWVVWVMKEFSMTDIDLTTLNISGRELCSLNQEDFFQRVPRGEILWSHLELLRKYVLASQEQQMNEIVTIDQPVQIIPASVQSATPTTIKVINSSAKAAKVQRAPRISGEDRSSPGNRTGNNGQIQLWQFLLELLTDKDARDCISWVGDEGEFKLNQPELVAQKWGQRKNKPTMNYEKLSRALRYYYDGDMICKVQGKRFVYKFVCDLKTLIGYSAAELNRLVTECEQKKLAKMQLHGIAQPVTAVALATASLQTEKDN
The settings on record: protein: recombinant; tags: N-terminal GST; dsDNA, one strand shown. The procedure, abridged: as §1

The target in the next test is T4, ERG (Homo sapiens, UniProt P11308 1-479).
T4 sequence: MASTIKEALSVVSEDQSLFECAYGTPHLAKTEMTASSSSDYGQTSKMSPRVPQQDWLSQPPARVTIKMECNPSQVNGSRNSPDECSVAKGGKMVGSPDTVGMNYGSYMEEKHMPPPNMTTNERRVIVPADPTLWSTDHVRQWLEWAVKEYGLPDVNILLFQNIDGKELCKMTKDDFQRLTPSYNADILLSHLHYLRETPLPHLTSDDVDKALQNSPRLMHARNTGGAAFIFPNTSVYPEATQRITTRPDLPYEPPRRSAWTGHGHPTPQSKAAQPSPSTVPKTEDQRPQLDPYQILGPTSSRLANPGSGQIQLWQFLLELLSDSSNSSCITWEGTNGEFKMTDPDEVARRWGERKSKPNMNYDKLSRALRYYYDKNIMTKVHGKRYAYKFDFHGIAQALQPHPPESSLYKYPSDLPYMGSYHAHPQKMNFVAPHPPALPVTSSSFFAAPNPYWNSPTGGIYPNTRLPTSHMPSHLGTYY
To be noted: protein: recombinant; tags: N-terminal GST; dsDNA, one strand shown. The procedure, abridged: as §1

Another test addresses ELF1 (Homo sapiens, UniProt P32519 1-619). To be noted: protein: recombinant; tags: N-terminal GST; dsDNA, one strand shown. The method in brief: as §1
The next test has as its target T5, EHF (Homo sapiens, UniProt Q9NZC4 1-300).
T5 sequence: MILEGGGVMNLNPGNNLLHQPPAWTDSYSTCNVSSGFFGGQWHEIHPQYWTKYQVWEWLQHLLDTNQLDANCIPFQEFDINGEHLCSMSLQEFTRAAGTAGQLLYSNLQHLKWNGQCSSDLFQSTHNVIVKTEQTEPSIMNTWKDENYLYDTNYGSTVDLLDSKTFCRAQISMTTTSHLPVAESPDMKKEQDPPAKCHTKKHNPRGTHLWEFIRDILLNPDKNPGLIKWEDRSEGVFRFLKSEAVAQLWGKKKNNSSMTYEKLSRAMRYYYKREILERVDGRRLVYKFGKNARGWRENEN
To be noted: protein: recombinant; tags: N-terminal GST; dsDNA, one strand shown. The method in brief: as §1

The target of another test is SPI1 (Homo sapiens, UniProt P17947 1-270). To be noted: protein: recombinant; tags: N-terminal GST; dsDNA, one strand shown. The method in brief:
as §1

A further test has as its target SPIB (Homo sapiens, UniProt Q01892 1-262). The settings on record: protein: recombinant; tags: N-terminal GST; dsDNA, one strand shown. The method in brief: as §1
The target in another test is T6, ELK3 (Homo sapiens, UniProt P41970 1-407).
T6 sequence: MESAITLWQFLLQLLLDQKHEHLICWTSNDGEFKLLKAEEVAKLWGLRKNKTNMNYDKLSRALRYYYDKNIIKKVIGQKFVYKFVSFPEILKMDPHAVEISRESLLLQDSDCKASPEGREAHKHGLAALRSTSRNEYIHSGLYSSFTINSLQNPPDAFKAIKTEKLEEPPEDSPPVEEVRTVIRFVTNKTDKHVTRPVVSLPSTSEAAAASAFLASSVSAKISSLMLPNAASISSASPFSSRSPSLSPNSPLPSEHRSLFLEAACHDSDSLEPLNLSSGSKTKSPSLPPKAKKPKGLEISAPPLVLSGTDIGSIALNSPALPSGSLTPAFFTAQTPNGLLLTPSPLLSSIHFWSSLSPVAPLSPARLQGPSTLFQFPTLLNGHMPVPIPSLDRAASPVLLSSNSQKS
To be noted: protein: recombinant; tags: N-terminal GST; dsDNA, one strand shown. The procedure, abridged: as §1

A further test has as its target T7, FEV (Homo sapiens, UniProt Q99581 1-238).
T7 sequence: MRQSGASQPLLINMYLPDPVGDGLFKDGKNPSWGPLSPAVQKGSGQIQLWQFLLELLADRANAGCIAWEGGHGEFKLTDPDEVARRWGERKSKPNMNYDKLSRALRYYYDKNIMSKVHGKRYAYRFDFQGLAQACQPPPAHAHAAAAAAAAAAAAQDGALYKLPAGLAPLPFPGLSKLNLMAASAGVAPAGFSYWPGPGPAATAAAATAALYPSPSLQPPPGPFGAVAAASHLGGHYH
To be noted: protein: recombinant; tags: N-terminal GST; dsDNA, one strand shown. The procedure, abridged: as §1

Another test deals with ETV5 (Homo sapiens, UniProt P41161 1-510). To be noted: protein: recombinant; tags: N-terminal GST; dsDNA, one strand shown. The method in brief:
as §1

Another test addresses HSF1 (Homo sapiens, UniProt Q00613 1-529). To be noted: protein: recombinant; tags: N-terminal GST; chain copies: 3; dsDNA, one strand shown. The procedure, abridged: as §1
Another test concerns the target T8, SPIC (Homo sapiens, UniProt Q8N5J4 1-248).
T8 sequence: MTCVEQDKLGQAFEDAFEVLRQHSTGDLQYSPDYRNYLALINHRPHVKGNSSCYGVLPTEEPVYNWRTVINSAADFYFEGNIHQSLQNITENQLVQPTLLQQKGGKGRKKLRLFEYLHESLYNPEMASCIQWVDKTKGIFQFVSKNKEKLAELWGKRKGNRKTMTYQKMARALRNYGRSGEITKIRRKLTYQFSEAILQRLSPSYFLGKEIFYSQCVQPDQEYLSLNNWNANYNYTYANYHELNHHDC
To be noted: protein: recombinant; tags: N-terminal GST; dsDNA, one strand shown. The procedure, abridged: as §1

The next test addresses ELF4 (Homo sapiens, UniProt Q99607 1-663). To be noted: protein: recombinant; tags: N-terminal GST; dsDNA, one strand shown. The procedure, abridged:
as §1

The target of the next test is T9, ELK4 (Homo sapiens, UniProt P28324-2 1-405).
T9 sequence: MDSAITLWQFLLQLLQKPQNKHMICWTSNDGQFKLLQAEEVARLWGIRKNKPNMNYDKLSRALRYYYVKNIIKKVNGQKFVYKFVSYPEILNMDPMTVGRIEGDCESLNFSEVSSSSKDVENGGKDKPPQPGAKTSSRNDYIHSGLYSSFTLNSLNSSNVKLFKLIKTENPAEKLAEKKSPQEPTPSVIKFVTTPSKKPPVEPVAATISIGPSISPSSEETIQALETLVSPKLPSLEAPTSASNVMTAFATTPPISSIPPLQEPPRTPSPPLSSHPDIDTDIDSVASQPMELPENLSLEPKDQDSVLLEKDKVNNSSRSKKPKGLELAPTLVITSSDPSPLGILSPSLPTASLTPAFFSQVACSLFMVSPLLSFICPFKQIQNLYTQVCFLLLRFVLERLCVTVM
The settings on record: protein: recombinant; tags: N-terminal GST; dsDNA, one strand shown. The procedure, abridged: as §1

The target of another test is T10, ETV2 (Homo sapiens, UniProt O00321 1-342).
T10 sequence: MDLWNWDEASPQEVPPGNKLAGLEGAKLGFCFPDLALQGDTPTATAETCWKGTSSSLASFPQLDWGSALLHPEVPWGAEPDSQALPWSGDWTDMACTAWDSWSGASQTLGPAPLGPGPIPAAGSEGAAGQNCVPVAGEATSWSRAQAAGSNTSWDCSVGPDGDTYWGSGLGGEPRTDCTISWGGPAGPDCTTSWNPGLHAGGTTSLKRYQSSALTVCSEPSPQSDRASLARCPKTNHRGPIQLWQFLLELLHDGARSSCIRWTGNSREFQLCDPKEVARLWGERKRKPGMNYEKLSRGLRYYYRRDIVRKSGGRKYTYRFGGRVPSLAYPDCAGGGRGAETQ
To be noted: protein: recombinant; tags: N-terminal GST; dsDNA, one strand shown. The method in brief:
as §1

A further test deals with T11, ELF3 (Homo sapiens, UniProt P78545 1-371).
T11 sequence: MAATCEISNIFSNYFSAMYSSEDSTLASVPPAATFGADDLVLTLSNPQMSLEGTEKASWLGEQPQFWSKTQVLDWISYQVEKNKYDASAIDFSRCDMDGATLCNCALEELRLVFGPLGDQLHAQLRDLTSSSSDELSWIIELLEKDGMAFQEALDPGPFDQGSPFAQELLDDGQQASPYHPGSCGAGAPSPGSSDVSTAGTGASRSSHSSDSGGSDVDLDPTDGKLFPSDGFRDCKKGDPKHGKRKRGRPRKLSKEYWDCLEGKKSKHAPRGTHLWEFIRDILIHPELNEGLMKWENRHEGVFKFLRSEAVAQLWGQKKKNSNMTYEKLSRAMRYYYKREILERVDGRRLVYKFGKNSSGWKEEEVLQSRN
To be noted: protein: recombinant; tags: N-terminal GST; dsDNA, one strand shown. The procedure, abridged: as §1

The target in a further test is CRX (Homo sapiens, UniProt O43186 1-299). To be noted: protein: recombinant; tags: N-terminal GST; dsDNA, one strand shown. The procedure, abridged:
as §1

In another test the target is ETV1 (Homo sapiens, UniProt P50549 1-477). The settings on record: protein: recombinant; tags: N-terminal GST; dsDNA, one strand shown. The procedure, abridged: as §1
Sequence of ETV1 (P50549 whole entry): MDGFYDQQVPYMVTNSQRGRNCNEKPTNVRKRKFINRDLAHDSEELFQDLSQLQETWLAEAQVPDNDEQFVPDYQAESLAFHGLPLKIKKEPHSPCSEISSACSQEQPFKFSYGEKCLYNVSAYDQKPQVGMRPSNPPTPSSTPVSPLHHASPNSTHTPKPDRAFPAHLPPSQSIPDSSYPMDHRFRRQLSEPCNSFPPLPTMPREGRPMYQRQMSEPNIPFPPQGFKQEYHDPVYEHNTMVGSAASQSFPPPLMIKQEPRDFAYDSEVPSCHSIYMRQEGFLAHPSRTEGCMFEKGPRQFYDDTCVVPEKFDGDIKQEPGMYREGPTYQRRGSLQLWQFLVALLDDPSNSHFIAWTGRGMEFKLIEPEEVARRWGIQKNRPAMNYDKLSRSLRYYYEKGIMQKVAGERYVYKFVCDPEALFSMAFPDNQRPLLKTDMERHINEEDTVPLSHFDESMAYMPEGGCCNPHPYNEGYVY

Sequence of ETV5 (P41161 whole entry): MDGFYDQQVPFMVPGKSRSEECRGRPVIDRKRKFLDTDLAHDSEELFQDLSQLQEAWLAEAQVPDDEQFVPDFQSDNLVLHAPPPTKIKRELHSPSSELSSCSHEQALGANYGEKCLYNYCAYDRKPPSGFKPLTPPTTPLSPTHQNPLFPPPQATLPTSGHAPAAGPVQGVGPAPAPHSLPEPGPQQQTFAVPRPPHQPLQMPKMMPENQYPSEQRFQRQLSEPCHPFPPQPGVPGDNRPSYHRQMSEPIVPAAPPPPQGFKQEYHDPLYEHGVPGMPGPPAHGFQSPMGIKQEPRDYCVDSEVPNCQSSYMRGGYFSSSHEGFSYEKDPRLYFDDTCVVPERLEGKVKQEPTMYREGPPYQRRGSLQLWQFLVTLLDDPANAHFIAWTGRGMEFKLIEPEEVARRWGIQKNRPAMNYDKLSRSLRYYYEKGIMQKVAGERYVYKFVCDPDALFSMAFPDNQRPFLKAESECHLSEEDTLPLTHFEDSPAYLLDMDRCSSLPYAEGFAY
Sequence of ELF1 (P32519 whole entry): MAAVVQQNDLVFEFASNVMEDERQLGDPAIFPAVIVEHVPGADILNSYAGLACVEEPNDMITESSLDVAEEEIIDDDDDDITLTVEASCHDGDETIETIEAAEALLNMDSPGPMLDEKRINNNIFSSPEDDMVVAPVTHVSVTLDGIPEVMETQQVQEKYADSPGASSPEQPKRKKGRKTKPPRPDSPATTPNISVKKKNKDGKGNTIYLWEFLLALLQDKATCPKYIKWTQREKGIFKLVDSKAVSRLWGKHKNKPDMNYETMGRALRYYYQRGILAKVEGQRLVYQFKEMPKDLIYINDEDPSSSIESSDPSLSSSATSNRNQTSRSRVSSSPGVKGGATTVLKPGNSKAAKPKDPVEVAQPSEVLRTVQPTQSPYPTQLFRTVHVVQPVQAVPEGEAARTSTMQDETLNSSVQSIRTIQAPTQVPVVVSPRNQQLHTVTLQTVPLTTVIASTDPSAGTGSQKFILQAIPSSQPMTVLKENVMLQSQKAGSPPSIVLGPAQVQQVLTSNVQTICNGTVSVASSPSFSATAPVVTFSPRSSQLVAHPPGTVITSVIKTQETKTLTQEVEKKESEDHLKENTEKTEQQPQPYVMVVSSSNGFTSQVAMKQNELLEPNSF
Sequence of ELF4 (Q99607 whole entry): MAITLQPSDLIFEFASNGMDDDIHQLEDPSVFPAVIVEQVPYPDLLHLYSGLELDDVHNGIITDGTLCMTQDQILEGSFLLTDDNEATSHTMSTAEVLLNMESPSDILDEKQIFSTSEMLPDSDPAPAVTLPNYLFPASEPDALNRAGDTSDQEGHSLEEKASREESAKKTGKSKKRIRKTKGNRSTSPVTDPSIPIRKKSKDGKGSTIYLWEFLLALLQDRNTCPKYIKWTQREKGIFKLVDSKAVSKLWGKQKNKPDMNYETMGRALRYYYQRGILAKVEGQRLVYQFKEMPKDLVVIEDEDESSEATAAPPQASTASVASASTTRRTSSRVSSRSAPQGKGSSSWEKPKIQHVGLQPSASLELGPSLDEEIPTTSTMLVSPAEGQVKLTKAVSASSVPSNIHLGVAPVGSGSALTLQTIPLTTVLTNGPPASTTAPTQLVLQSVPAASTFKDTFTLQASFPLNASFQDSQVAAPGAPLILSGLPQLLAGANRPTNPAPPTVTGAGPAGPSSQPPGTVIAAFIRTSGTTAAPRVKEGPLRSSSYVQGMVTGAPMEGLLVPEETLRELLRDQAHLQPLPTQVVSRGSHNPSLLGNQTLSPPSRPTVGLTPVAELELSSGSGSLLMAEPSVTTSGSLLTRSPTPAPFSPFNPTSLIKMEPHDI
Sequence of HSF1 (Q00613 whole entry): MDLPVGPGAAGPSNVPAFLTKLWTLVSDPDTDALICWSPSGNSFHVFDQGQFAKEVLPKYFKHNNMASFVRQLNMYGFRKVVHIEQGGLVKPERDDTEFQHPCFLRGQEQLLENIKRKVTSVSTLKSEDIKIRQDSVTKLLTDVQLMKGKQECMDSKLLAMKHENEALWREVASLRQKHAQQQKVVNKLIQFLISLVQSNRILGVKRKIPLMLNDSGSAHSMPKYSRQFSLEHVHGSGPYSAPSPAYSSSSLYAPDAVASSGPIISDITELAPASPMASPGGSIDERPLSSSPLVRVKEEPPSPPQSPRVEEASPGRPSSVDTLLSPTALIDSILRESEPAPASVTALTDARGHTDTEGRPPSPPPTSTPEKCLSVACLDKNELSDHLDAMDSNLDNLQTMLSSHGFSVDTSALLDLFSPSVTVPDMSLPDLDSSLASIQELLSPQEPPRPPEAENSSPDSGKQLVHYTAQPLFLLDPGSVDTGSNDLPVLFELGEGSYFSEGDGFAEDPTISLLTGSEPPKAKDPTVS
Sequence of CRX (O43186 whole entry): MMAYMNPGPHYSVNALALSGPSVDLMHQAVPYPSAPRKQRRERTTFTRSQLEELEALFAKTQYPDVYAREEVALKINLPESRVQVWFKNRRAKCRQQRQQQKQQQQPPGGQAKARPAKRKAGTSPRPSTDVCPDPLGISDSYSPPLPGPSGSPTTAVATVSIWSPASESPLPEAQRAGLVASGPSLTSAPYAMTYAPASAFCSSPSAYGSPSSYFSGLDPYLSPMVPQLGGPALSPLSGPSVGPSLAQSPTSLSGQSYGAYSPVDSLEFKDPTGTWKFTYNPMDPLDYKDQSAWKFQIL
Sequence of SPIB (Q01892 whole entry): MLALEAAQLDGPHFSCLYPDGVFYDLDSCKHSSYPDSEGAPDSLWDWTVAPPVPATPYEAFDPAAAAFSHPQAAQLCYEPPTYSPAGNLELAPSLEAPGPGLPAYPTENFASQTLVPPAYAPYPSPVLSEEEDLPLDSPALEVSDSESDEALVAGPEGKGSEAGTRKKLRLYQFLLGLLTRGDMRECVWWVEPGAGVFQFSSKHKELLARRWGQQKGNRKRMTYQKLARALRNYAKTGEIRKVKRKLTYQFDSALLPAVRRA

With GACTTT, the binding signal with FLI1 is 1.04 fold enrichment (6-mer frequency, TF over GST control); with ELK1, 1.18 fold enrichment (6-mer frequency, TF over GST control); with GABPA, 1.17 fold enrichment (6-mer frequency, TF over GST control); with ERG, 1.16 fold enrichment (6-mer frequency, TF over GST control); in the test with ELF1 it was 1.12 fold enrichment (6-mer frequency, TF over GST control); with EHF it was 1.07 fold enrichment (6-mer frequency, TF over GST control). Also, the binding signal with SPI1 was 1.23 fold enrichment (6-mer frequency, TF over GST control); in the test with SPIB, 1.12 fold enrichment (6-mer frequency, TF over GST control); in the test with ELK3 it was 1.12 fold enrichment (6-mer frequency, TF over GST control); with FEV, 1.14 fold enrichment (6-mer frequency, TF over GST control); in the test with ETV5, 1.22 fold enrichment (6-mer frequency, TF over GST control); with HSF1 it was 1.4 fold enrichment (6-mer frequency, TF over GST control). Besides, the binding signal in the test with SPIC was 1.21 fold enrichment (6-mer frequency, TF over GST control); with ELF4, 1.22 fold enrichment (6-mer frequency, TF over GST control); with ELK4 it was 1.17 fold enrichment (6-mer frequency, TF over GST control); with ETV2, 1.1 fold enrichment (6-mer frequency, TF over GST control); with ELF3, 1.1 fold enrichment (6-mer frequency, TF over GST control); with CRX it was 1.37 fold enrichment (6-mer frequency, TF over GST control). Besides, the binding signal with ETV1 was 1.24 fold enrichment (6-mer frequency, TF over GST control).
